Assay results from article PMC7862700, “An all-to-all approach to the identification of sequence-specific readers for epigenetic DNA modifications on cytosine”.

What was measured:
Assay in all cases: DAPPL (digital affinity profiling via proximity ligation, sequencing); 10 mM Tris-HCl pH 7.5, 50 mM NaCl, 1 mM DTT, 4% glycerol, room temperature, 30 min; GST-TFs on glutathione beads, 16-mer random dsDNA library, 0.1% formaldehyde crosslink after washing; high values mean tight binding
FLI1 = target: T1, FLI1 (Homo sapiens, UniProt Q01543 1-452); details: protein: recombinant; tags: N-terminal GST; dsDNA, one strand shown
T1 sequence: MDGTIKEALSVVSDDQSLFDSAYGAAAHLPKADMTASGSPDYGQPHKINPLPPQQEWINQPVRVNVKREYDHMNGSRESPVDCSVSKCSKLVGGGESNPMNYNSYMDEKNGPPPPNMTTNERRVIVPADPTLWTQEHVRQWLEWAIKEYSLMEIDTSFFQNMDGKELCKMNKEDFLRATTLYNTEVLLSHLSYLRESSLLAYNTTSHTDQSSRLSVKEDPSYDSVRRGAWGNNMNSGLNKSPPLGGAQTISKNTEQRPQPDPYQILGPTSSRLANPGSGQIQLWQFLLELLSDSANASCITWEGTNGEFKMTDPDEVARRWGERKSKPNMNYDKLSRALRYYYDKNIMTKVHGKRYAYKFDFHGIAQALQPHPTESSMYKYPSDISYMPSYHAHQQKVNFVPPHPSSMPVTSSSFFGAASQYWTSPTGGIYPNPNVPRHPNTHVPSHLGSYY
Outline: (§1)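 Binding signal is defined as a hexamer's read frequency for one factor over its frequency for the tag-only sample. To obtain reads, GST-fused human transcription factors were expressed in yeast, captured on glutathione beads, barcoded with DNA and pooled with that sample. Pools met 200 nmole of a 16-mer random double-stranded DNA library in Tris/NaCl/DTT/glycerol buffer for 30 min at room temperature before washing, 0.1% formaldehyde crosslinking, proximity ligation (BsaI/T4 ligase, 1 h, 37 °C), PCR and Illumina NextSeq500 sequencing.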

ELK1 = target: T2, ELK1 (Homo sapiens, UniProt P19419 1-428); details: protein: recombinant; tags: N-terminal GST; dsDNA, one strand shown
T2 sequence: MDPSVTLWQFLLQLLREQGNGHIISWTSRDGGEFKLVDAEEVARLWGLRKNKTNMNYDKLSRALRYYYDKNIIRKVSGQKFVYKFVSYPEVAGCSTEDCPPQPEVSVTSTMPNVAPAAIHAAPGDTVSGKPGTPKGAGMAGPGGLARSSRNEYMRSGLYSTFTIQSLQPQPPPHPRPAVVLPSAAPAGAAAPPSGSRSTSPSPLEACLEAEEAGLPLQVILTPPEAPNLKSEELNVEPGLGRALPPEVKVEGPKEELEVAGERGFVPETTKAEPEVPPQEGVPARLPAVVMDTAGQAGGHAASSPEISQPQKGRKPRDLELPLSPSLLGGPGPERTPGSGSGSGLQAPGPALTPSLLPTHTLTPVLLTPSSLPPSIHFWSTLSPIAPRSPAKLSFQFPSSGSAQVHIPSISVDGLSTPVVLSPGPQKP
Outline: as §1

GABPA = target: T3, GABPA (Homo sapiens, UniProt Q06546 1-454); details: protein: recombinant; tags: N-terminal GST; dsDNA, one strand shown
T3 sequence: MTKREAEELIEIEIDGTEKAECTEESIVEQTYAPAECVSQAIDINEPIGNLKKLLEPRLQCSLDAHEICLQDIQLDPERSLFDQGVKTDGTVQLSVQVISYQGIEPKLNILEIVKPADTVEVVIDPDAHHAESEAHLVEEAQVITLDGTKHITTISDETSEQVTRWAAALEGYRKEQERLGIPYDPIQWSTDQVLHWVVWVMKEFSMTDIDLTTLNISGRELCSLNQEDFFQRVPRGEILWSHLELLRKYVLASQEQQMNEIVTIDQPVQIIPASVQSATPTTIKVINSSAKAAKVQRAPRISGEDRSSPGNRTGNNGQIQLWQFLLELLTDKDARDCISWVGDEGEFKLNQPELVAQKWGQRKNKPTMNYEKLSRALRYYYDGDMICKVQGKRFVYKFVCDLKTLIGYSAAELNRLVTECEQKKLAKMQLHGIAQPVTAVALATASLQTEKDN
Outline: as §1

ERG = target: T4, ERG (Homo sapiens, UniProt P11308 1-479); details: protein: recombinant; tags: N-terminal GST; dsDNA, one strand shown
T4 sequence: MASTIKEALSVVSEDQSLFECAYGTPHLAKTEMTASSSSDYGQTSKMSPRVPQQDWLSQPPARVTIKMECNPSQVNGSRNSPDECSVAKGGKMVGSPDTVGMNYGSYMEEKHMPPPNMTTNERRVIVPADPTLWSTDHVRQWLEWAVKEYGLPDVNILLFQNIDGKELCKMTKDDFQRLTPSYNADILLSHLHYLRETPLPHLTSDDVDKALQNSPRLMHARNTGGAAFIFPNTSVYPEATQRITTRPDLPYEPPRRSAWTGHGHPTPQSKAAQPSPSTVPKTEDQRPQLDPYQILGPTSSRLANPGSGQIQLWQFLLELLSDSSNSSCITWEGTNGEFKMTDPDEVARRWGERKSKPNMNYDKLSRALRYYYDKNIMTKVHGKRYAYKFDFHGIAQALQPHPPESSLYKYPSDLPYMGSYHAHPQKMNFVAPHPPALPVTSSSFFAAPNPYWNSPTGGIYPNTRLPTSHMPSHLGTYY
Outline: as §1

ELF1 = ELF1 (Homo sapiens, UniProt P32519 1-619); details: protein: recombinant; tags: N-terminal GST; dsDNA, one strand shown
Outline: as §1

EHF = target: T5, EHF (Homo sapiens, UniProt Q9NZC4 1-300); details: protein: recombinant; tags: N-terminal GST; dsDNA, one strand shown
T5 sequence: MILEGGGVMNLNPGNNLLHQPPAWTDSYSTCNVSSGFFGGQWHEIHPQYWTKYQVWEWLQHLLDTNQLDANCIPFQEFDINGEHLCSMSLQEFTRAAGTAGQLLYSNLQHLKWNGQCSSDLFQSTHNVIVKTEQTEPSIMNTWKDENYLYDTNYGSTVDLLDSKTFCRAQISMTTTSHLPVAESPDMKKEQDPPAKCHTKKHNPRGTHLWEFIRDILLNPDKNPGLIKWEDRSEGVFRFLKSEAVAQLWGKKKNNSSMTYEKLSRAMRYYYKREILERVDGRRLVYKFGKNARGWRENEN
Outline: as §1

SPI1 = SPI1 (Homo sapiens, UniProt P17947 1-270); details: protein: recombinant; tags: N-terminal GST; dsDNA, one strand shown
Outline: as §1

SPIB = SPIB (Homo sapiens, UniProt Q01892 1-262); details: protein: recombinant; tags: N-terminal GST; dsDNA, one strand shown
Outline: as §1

ELK3 = target: T6, ELK3 (Homo sapiens, UniProt P41970 1-407); details: protein: recombinant; tags: N-terminal GST; dsDNA, one strand shown
T6 sequence: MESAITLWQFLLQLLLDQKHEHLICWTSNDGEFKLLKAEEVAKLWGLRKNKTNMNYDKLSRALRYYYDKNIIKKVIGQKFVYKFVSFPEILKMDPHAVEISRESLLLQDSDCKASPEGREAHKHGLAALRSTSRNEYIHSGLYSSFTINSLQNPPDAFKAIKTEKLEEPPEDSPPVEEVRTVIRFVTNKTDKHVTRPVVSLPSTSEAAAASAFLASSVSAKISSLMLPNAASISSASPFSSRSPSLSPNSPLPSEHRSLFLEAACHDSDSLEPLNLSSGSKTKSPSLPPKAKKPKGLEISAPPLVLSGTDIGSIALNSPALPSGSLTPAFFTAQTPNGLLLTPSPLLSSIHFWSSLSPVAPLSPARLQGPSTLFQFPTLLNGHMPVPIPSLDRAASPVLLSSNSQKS
Outline: as §1

FEV = target: T7, FEV (Homo sapiens, UniProt Q99581 1-238); details: protein: recombinant; tags: N-terminal GST; dsDNA, one strand shown
T7 sequence: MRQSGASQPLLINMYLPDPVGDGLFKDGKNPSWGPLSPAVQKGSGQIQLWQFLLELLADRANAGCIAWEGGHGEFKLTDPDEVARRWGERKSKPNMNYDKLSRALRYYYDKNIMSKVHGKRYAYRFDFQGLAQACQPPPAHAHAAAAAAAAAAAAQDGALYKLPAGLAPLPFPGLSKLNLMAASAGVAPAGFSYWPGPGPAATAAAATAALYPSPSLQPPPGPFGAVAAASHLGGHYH
Outline: as §1

ETV5 = ETV5 (Homo sapiens, UniProt P41161 1-510); details: protein: recombinant; tags: N-terminal GST; dsDNA, one strand shown
Outline: as §1

HSF1 = HSF1 (Homo sapiens, UniProt Q00613 1-529); details: protein: recombinant; tags: N-terminal GST; chain copies: 3; dsDNA, one strand shown
Outline: as §1

SPIC = target: T8, SPIC (Homo sapiens, UniProt Q8N5J4 1-248); details: protein: recombinant; tags: N-terminal GST; dsDNA, one strand shown
T8 sequence: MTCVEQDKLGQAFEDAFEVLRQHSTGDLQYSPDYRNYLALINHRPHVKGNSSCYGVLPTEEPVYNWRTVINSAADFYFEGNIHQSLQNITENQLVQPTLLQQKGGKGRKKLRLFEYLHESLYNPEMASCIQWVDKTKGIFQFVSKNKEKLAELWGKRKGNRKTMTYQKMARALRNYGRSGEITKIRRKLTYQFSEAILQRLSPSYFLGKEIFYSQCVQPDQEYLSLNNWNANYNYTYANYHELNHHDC
Outline: as §1

ELF4 = ELF4 (Homo sapiens, UniProt Q99607 1-663); details: protein: recombinant; tags: N-terminal GST; dsDNA, one strand shown
Outline: as §1

ELK4 = target: T9, ELK4 (Homo sapiens, UniProt P28324-2 1-405); details: protein: recombinant; tags: N-terminal GST; dsDNA, one strand shown
T9 sequence: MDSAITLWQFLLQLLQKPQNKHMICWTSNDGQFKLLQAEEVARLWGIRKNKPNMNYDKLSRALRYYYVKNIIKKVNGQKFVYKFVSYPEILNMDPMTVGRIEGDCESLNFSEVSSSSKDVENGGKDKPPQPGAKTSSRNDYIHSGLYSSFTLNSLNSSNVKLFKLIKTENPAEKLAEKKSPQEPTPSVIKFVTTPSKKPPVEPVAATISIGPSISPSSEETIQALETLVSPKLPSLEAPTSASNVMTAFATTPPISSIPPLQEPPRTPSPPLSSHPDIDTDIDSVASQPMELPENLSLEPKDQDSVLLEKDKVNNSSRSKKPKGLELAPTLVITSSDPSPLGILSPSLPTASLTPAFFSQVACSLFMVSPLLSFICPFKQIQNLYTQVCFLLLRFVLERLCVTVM
Outline: as §1

ETV2 = target: T10, ETV2 (Homo sapiens, UniProt O00321 1-342); details: protein: recombinant; tags: N-terminal GST; dsDNA, one strand shown
T10 sequence: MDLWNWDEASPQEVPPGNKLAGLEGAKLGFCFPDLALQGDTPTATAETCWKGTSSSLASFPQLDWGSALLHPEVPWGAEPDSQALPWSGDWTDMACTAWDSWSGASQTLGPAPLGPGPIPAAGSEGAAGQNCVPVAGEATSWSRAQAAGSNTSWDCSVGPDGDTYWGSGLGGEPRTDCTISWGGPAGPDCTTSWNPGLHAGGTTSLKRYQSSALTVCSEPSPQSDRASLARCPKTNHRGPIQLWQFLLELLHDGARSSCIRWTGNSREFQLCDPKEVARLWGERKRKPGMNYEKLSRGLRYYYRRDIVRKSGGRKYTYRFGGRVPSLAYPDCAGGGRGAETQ
Outline: as §1

ELF3 = target: T11, ELF3 (Homo sapiens, UniProt P78545 1-371); details: protein: recombinant; tags: N-terminal GST; dsDNA, one strand shown
T11 sequence: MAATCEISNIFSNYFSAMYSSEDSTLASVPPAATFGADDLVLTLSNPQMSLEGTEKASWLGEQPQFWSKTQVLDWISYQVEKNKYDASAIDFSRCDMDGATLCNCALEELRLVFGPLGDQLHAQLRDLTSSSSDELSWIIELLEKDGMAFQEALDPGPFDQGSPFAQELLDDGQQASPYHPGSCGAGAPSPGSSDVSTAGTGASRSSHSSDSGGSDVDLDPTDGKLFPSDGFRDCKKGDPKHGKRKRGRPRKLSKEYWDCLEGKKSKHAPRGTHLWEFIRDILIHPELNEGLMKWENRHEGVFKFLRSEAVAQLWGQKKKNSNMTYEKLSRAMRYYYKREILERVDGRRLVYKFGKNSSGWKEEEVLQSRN
Outline: as §1

CRX = CRX (Homo sapiens, UniProt O43186 1-299); details: protein: recombinant; tags: N-terminal GST; dsDNA, one strand shown
Outline: as §1

ETV1 = ETV1 (Homo sapiens, UniProt P50549 1-477); details: protein: recombinant; tags: N-terminal GST; dsDNA, one strand shown
Outline: as §1

HSF1, sequence (Q00613 whole entry): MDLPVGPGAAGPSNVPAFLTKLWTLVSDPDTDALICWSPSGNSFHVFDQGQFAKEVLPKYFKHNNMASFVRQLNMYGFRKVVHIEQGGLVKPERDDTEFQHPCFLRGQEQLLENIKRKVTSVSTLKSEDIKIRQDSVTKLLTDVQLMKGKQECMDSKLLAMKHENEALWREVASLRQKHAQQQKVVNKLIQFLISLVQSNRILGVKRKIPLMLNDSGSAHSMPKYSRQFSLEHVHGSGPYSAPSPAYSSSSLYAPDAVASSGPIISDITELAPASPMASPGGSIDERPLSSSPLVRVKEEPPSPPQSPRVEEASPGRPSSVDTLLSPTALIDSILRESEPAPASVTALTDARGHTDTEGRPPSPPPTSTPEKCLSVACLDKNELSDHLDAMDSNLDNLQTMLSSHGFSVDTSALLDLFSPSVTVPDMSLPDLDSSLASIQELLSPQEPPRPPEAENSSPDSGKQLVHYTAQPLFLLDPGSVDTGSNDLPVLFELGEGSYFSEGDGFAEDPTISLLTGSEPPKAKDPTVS
ELF1, sequence (P32519 whole entry): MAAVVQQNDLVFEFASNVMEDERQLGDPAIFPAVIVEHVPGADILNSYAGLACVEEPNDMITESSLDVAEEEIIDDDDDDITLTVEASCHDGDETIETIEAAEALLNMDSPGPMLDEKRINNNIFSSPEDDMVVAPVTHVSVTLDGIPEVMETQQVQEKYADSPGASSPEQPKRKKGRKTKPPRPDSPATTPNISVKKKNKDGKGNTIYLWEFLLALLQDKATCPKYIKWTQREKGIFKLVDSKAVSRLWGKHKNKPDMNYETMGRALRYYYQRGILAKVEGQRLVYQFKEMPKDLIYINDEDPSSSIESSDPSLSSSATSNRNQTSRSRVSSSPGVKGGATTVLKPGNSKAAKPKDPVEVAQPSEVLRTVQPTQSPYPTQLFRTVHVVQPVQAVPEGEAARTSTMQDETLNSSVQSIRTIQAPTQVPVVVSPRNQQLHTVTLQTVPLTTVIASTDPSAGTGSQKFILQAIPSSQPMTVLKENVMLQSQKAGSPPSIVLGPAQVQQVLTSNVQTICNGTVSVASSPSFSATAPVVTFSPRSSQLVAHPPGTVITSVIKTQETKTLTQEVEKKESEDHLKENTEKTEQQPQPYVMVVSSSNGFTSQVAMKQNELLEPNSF
ETV1, sequence (P50549 whole entry): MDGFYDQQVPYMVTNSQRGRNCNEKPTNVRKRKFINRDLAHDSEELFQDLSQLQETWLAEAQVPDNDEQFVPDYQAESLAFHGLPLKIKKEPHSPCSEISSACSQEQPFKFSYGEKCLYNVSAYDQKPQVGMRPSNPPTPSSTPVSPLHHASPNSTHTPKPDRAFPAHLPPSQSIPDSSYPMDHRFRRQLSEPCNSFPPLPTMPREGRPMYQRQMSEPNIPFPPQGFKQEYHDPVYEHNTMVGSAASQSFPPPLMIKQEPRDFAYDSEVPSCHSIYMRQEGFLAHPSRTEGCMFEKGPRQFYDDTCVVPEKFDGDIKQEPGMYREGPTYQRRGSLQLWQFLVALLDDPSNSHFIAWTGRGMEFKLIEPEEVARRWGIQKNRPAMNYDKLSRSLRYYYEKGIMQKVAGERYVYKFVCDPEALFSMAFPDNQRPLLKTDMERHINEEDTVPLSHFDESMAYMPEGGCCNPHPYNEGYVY
ETV5, sequence (P41161 whole entry): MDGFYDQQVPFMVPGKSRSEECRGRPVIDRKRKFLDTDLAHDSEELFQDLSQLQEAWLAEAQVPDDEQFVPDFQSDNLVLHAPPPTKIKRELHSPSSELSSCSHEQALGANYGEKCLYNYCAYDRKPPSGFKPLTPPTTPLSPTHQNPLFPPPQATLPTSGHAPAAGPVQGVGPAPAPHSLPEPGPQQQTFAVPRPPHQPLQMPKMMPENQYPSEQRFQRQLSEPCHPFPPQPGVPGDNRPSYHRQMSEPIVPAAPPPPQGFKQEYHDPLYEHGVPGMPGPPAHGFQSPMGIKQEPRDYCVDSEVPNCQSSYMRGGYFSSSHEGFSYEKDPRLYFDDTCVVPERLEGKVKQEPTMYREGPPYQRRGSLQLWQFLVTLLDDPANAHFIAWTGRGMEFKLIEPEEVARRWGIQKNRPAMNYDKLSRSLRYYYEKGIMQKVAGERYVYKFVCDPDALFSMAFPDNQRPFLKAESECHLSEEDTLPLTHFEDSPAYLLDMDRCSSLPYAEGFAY
SPIB, sequence (Q01892 whole entry): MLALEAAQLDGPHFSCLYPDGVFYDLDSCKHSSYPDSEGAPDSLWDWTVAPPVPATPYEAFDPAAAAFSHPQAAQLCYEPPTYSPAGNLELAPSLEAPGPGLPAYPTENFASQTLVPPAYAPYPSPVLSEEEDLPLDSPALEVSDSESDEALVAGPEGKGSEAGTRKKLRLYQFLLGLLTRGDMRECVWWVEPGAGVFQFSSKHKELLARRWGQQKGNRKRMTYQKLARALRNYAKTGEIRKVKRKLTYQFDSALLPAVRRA
CRX, sequence (O43186 whole entry): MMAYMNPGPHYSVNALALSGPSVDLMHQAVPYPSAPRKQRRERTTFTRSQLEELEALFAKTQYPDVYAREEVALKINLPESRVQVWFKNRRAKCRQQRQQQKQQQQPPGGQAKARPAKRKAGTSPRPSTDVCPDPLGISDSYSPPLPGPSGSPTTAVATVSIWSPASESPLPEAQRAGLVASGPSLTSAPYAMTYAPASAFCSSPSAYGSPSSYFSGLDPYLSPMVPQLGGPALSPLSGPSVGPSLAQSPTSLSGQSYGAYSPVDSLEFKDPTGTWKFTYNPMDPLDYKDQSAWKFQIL
ELF4, sequence (Q99607 whole entry): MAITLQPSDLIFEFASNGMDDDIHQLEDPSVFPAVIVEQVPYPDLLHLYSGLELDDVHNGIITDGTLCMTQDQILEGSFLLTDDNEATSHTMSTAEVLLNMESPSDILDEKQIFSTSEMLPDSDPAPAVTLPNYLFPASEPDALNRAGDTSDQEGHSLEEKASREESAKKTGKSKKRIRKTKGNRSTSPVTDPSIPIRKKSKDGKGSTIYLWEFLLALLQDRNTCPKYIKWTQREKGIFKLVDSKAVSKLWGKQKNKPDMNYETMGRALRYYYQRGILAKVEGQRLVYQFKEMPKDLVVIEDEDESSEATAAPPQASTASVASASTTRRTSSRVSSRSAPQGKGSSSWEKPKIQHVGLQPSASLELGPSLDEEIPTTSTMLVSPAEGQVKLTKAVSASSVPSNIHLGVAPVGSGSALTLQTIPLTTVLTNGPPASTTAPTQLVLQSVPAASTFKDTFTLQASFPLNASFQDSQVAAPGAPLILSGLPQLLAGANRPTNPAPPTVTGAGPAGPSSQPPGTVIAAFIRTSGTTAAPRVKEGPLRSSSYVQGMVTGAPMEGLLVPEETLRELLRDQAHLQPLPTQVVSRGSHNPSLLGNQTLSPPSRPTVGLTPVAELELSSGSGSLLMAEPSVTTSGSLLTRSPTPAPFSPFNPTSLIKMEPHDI

TTCCTT
binding signal (FLI1): 1.88 fold enrichment (6-mer frequency, TF over GST control) | binding signal (ELK1): 1.79 fold enrichment (6-mer frequency, TF over GST control) | binding signal (GABPA): 1.84 fold enrichment (6-mer frequency, TF over GST control) | binding signal (ERG): 2.11 fold enrichment (6-mer frequency, TF over GST control) | binding signal (ELF1): 1.96 fold enrichment (6-mer frequency, TF over GST control) | binding signal (EHF): 2.02 fold enrichment (6-mer frequency, TF over GST control) | binding signal (SPI1): 2.25 fold enrichment (6-mer frequency, TF over GST control) | binding signal (SPIB): 2.01 fold enrichment (6-mer frequency, TF over GST control) | binding signal (ELK3): 2.09 fold enrichment (6-mer frequency, TF over GST control) | binding signal (FEV): 1.76 fold enrichment (6-mer frequency, TF over GST control) | binding signal (ETV5): 2 fold enrichment (6-mer frequency, TF over GST control) | binding signal (HSF1): 1.61 fold enrichment (6-mer frequency, TF over GST control) | binding signal (SPIC): 1.99 fold enrichment (6-mer frequency, TF over GST control) | binding signal (ELF4): 1.79 fold enrichment (6-mer frequency, TF over GST control) | binding signal (ELK4): 1.75 fold enrichment (6-mer frequency, TF over GST control) | binding signal (ETV2): 1.79 fold enrichment (6-mer frequency, TF over GST control) | binding signal (ELF3): 1.76 fold enrichment (6-mer frequency, TF over GST control) | binding signal (CRX): 1.33 fold enrichment (6-mer frequency, TF over GST control) | binding signal (ETV1): 2.04 fold enrichment (6-mer frequency, TF over GST control)
